# Source: PubChem BioAssay (EPA / NIEHS)
# “And” between values parts separate entries of the source, which are not always exact repeats. Equal entries are not always repeated. Inconclusive results are not listed. The source made the active and inactive calls. The calls were made as follows, unless noted: active = hit-call score of the fitted dose curve at least 0.9, where 1 is the maximum; inactive = score below 0.9.
# Tests used:
# [1] = read-out: Monocyte Chemoattractant Protein-1 (MCP1), CCL2 (gene 6347); assay: BSK_SAg_MCP1: BioMAP Diversity Plus: SAg Assay for Monocyte Chemoattractant Protein-1 (MCP1) Biomarker Activity (AID 2283090); details: primary human HUVEC with PBMC; actives raise or lower the signal
# Outline: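 MCP-1 levels in the endothelial–PBMC SAg co-culture were quantified by ELISA at 24 h post-dosing; both increases and decreases versus DMSO scored. Cytotoxicity monitored by SRB total protein in parallel cultures.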
# [2] = read-out: E-selectin (Homo sapiens) (UniProt P16581); assay: BSK_SAg_Eselectin: BioMAP Diversity Plus: SAg Assay for Eselectin Biomarker Activity (AID 2283091); details: primary human HUVEC with PBMC; actives raise or lower the signal
# Outline: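 E-selectin ELISA readout at 24 h post-dosing in human umbilical vein endothelial cell/PBMC co-culture; gain or loss of signal fitted relative to DMSO baseline.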
# [3] = read-out: Monokine induced gamma interferon (MIG), CXCL9 (gene 4283); assay: BSK_SAg_MIG: BioMAP Diversity Plus: SAg Assay for Monokine induced gamma interferon (MIG) Biomarker Activity (AID 2283092); details: primary human HUVEC with PBMC; actives raise or lower the signal
# Outline: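 Endothelial cells and PBMC were co-cultured, exposed to test chemicals, and sampled 24 h later. MIG was measured by ELISA, and responses were fitted in both directions relative to DMSO.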
# [4] = BSK_SAg_PBMCCytotoxicity: PBMC Cytotoxicity Assessment in the BioMAP Diversity Plus: SAg Assay (AID 2283093); details: primary human HUVEC with PBMC;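 also: PBMC viability measured as Alamar Blue reduction fluorescence at 546/580 nm; fitted both ways against DMSO so a hit may be loss or gain of signal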;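 as to AC50: PBMC superantigen activated with SEB plus TSST-1 one hour after compound addition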
# Outline: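 HUVEC/PBMC co-culture; PBMC exposed to chemical 1 h before SEB and TSST-1 activation (20 ng/mL each), incubated 90 h, then Alamar Blue 6 h, fluorescence 546/580 nm. Bidirectional fit versus DMSO baseline.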
# [5] = read-out: Interleukin-8 (IL8), CXCL8 (gene 3576); assay: BSK_SAg_IL8: BioMAP Diversity Plus: SAg Assay for Interleukin-8 (IL8) Biomarker Activity (AID 2283094); details: primary human HUVEC with PBMC; actives raise or lower the signal
# Outline: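 In this co-culture of human umbilical vein endothelium with peripheral blood mononuclear cells, IL-8 is assayed by ELISA at 24 h. DMSO serves as baseline for bidirectional curve fitting.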
# [6] = BSK_SAg_Proliferation: Cell Proliferation Assessment in the BioMAP Diversity Plus: SAg Assay (AID 2283095); details: primary human HUVEC with PBMC;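 also: relative cell number as total protein by SRB absorbance in sub-confluent culture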
# Outline: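 Readout is SRB-stained protein (560 nm) in a primary human HUVEC and PBMC co-culture; sub-confluent cultures are read at 96 h. Activity is fitted bidirectionally using DMSO as baseline.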
# [7] = BSK_SAg_SRB: Viability Assessment in the BioMAP Diversity Plus: SAg Assay (AID 2283096); details: primary human HUVEC with PBMC;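 also: cells read one day after compound addition; hits may be either gain or loss of signal compared with DMSO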
# Outline: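 Human umbilical vein endothelial cells co-cultured with PBMC, read 24 h after compound dosing. Total protein measured by sulforhodamine B staining (0.1% SRB after 10% TCA fixation, absorbance 560 nm); bidirectional fit versus DMSO baseline.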
# [8] = target: human CYP1A1, CYP1A1 (gene 1543) (UniProt P04798); assay: NVS_ADME_hCYP1A1: NovaScreen (NVS) CYP450-related Enzyme Activity (ADME) Assay for human CYP1A1 (AID 2283100; active = hit-call score of the fitted dose curve at least 0.9, where 1 is the maximum)
# Sequence of human CYP1A1, CYP1A1 (gene 1543) (P04798 whole entry, looked up): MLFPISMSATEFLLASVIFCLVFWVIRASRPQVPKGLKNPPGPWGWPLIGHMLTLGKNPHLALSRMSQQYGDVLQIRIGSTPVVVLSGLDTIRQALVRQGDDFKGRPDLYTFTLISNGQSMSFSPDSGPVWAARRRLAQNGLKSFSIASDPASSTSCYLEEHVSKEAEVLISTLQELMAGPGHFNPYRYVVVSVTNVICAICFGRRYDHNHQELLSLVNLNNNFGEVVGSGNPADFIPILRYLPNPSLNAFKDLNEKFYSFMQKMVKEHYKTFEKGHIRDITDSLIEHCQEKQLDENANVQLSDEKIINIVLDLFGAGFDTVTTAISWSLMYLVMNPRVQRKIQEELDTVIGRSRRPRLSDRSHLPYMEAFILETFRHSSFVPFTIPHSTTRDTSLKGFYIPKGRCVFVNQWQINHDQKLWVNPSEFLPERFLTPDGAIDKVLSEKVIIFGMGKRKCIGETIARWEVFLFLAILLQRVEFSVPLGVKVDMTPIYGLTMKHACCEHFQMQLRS
# Outline: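 Read-out: fluorescence intensity from enzymatic turnover of substrate by recombinant CYP1A1, loss of signal indicating inhibition. Incubation 1 h post-dose. Primary single-point 10 uM in duplicate; actives rerun singly with top concentration 20 uM.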
# [9] = target: human CYP2A6, CYP2A6 (gene 1548) (UniProt P11509); assay: NVS_ADME_hCYP2A6: NovaScreen (NVS) CYP450-related Enzyme Activity (ADME) Assay for human CYP2A6 (AID 2283099; active = hit-call score of the fitted dose curve at least 0.9, where 1 is the maximum)
# Sequence of human CYP2A6, CYP2A6 (gene 1548) (P11509 whole entry, looked up): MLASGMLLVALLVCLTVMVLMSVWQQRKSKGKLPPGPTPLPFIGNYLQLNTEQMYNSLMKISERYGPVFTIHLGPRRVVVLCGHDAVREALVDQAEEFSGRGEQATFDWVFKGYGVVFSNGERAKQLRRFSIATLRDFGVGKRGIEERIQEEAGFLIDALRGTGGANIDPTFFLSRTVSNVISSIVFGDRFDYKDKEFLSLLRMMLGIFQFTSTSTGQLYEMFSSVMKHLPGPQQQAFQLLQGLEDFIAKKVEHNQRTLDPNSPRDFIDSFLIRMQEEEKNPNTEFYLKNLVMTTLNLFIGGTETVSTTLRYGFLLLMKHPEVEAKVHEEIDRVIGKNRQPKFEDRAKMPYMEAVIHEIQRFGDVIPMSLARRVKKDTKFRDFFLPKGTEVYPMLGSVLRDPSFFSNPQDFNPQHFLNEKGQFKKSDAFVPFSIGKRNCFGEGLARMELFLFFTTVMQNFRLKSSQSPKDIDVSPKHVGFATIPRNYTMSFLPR
# Outline: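 Insect-cell-expressed human CYP2A6 enzyme activity measured by fluorescence intensity 0.5 hour post-dosing. Compounds screened at 10 uM in duplicate, then hits tested singly in concentration series (max 20 uM); acetonitrile baseline.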
# [10] = target: human CYP19A1, CYP19A1 (gene 1588) (UniProt P11511); assay: NVS_ADME_hCYP19A1: NovaScreen (NVS) CYP450-related Enzyme Activity (ADME) Assay for human CYP19A1 (AID 2283098; active = hit-call score of the fitted dose curve at least 0.9, where 1 is the maximum;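 as to AC50: potency for inhibitors seen as loss of fluorescent enzyme signal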)
# Sequence of human CYP19A1, CYP19A1 (gene 1588) (P11511 whole entry, looked up): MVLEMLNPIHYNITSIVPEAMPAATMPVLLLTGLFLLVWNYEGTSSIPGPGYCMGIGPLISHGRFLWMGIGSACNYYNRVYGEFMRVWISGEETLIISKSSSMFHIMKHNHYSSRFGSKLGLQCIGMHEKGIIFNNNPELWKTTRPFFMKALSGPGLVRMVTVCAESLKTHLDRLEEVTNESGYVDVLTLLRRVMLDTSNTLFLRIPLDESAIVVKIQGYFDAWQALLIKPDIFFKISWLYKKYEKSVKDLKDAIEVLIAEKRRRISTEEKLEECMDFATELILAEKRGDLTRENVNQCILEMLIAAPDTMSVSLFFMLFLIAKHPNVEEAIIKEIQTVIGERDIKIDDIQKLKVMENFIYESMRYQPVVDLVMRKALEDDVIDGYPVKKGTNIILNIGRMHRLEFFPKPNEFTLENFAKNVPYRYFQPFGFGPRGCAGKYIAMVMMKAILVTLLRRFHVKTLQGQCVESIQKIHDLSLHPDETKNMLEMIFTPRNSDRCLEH
# Outline: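 Recombinant enzyme in a cell-free format, read 0.5 h after dosing by fluorescence from a fluorogenic substrate. Loss of signal was fitted against acetonitrile as baseline. Primary screen in duplicate at 10 uM, actives then tested in concentration series.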
# Sequence of E-selectin (Homo sapiens) (P16581 whole entry, looked up): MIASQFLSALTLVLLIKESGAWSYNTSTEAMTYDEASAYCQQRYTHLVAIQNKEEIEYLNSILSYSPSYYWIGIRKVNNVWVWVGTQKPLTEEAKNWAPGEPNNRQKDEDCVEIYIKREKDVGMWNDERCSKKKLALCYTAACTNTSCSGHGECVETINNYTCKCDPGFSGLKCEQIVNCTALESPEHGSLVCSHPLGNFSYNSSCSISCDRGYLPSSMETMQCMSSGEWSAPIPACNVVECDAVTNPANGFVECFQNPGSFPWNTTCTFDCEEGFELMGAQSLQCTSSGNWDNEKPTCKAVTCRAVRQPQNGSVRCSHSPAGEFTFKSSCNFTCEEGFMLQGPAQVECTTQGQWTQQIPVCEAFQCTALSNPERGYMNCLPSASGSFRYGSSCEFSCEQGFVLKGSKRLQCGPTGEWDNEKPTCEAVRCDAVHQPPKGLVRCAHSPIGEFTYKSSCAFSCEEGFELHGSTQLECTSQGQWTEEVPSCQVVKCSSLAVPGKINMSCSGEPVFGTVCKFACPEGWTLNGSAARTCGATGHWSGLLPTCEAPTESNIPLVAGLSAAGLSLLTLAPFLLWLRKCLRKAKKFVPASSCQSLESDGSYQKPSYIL
smiles,measurement,setting,value
ClC1=C(Cl)[C@]2(Cl)[C@@H]3[C@@H]4C[C@@H]([C@H]5O[C@@H]45)[C@@H]3[C@@]1(Cl)C2(Cl)Cl,outcome,[1],inactive
same,outcome,[2],inactive
same,outcome,[3],inactive
same,outcome,[4],inactive
same,outcome,[5],inactive
same,AC50,[6],20 µM (active)
same,AC50,[7],20 µM (active)
CC#Cc1cc(C)nc(Nc2ccccc2)n1,outcome,[1],inactive
same,outcome,[2],inactive
same,outcome,[3],inactive
same,outcome,[4],inactive
same,outcome,[5],inactive
same,AC50,[6],28.3 µM (active)
same,outcome,[7],inactive
same,AC50,[8],0.617 µM (active)
Clc1ccc(C(Cl)(Cl)Cl)cc1,outcome,[1],inactive
same,outcome,[2],inactive
same,outcome,[3],inactive
same,outcome,[4],inactive
same,outcome,[5],inactive
same,outcome,[6],inactive
same,outcome,[7],inactive
Cc1cc2c3c(c1)C(c1ccccc1)=N[C@@H](NC(=O)c1ccncc1)C(=O)N3CC2,AC50,[1],20 µM (active)
same,AC50,[2],4 µM (active)
same,outcome,[3],inactive
same,outcome,[4],inactive
same,AC50,[5],6.46 µM (active)
same,outcome,[6],inactive
same,outcome,[7],inactive
same,outcome,[9],inactive
CCC(C)c1cc([N+](=O)[O-])cc([N+](=O)[O-])c1O (stereo not given),AC50,[1],23.5 µM (active)
same,AC50,[2],14.2 µM (active)
same,AC50,[3],31.7 µM (active)
same,AC50,[4],5.36 µM (active)
same,AC50,[5],8.89 µM (active)
same,AC50,[6],19.6 µM (active)
same,AC50,[7],18 µM (active)
Clc1ccc(C(c2ccccc2Cl)C(Cl)(Cl)Cl)cc1 (stereo not given),AC50,[1],21.5 µM (active)
same,AC50,[2],24.7 µM (active)
same,AC50,[3],27.6 µM (active)
same,AC50,[4],8.98 µM (active)
same,AC50,[5],13.5 µM (active)
same,AC50,[6],6.64 µM (active)
same,AC50,[7],12.7 µM (active)
same,AC50,[8],5.21 µM (active)
CC(c1ccc(O)cc1)(c1ccc(O)cc1)c1ccc(O)cc1,AC50,[1],25.9 µM (active)
same,AC50,[2],13.9 µM (active)
same,AC50,[3],33.8 µM (active)
same,outcome,[4],inactive
same,AC50,[5],20 µM (active)
same,AC50,[6],21.6 µM (active)
same,AC50,[7],15.7 µM (active)
CCCN(CCC)N=O,outcome,[1],inactive
same,outcome,[2],inactive
same,outcome,[3],inactive
same,outcome,[4],inactive
same,outcome,[5],inactive
same,outcome,[6],inactive
same,outcome,[7],inactive
same,outcome,[10],inactive
Cc1ccccc1CO[C@@H]1C[C@@]2(C(C)C)CC[C@]1(C)O2,outcome,[1],inactive
same,outcome,[2],inactive
same,outcome,[3],inactive
same,outcome,[4],inactive
same,outcome,[5],inactive
same,outcome,[6],inactive
same,outcome,[7],inactive
C[C@]12CCC(=O)C=C1CC[C@@H]1[C@@H]2CC[C@]2(C)C(=O)CC[C@@H]12,outcome,[1],inactive
same,outcome,[2],inactive
same,outcome,[3],inactive
same,outcome,[4],inactive
same,outcome,[5],inactive
same,outcome,[6],inactive
same,AC50,[7],20 µM (active)
same,AC50,[10],5.03 µM (active) and 5.63 µM (active) and 1.44 µM (active)
CC(C)C(=O)OCC(C)(C)C(OC(=O)C(C)C)C(C)C (stereo not given),outcome,[1],inactive
same,outcome,[2],inactive
same,outcome,[3],inactive
same,outcome,[4],inactive
same,outcome,[5],inactive
same,outcome,[6],inactive
same,outcome,[7],inactive
same,AC50,[10],11.6 µM (active)
CO/C=C(/C(=O)OC)c1ccccc1COc1cccc(C(F)(F)F)n1,AC50,[1],8.9 µM (active)
same,AC50,[2],6.75 µM (active)
same,AC50,[3],26.5 µM (active)
same,AC50,[4],1.17 µM (active)
same,AC50,[5],5.66 µM (active)
same,AC50,[6],4.57 µM (active)
same,AC50,[7],9.02 µM (active)
same,outcome,[8],inactive
Sc1ccccc1,outcome,[1],inactive
same,outcome,[2],inactive
same,outcome,[3],inactive
same,outcome,[4],inactive
same,outcome,[5],inactive
same,outcome,[6],inactive
same,outcome,[7],inactive
Cc1cccc(C)c1N,outcome,[1],inactive
same,outcome,[2],inactive
same,outcome,[3],inactive
same,outcome,[4],inactive
same,outcome,[5],inactive
same,outcome,[6],inactive
same,outcome,[7],inactive
Cc1cccc([N+](=O)[O-])c1,outcome,[1],inactive
same,outcome,[2],inactive
same,outcome,[3],inactive
same,outcome,[4],inactive
same,outcome,[5],inactive
same,outcome,[6],inactive
same,outcome,[7],inactive
same,outcome,[9],inactive
CCC(C)(c1ccc(O)cc1)c1ccc(O)cc1,AC50,[1],20 µM (active)
same,AC50,[2],16.8 µM (active)
same,outcome,[3],inactive
same,AC50,[4],29.8 µM (active)
same,AC50,[5],16 µM (active)
same,AC50,[6],28.5 µM (active)
same,outcome,[7],inactive
